The record followed here is PubChem BioAssay AID759 (NMMLSC, 2007).

In all, about 190,000 compounds went through this assay and about 270 (0.14%) were called active. Another 2% or so got no clear call; they are omitted. For the sample, actives were picked, then their nearest neighbours and some compounds at random. A number with no mark means an inactive call.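 Rule for the calls: active = GTP binding activity at least 20% away from the 100% baseline, either lowered as inhibitor or raised as activator; inconclusive = flagged as likely green fluorescent, judged across all proteins in the well; inactive = the rest.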

GTPase HRas (Homo sapiens), sequence (P01112 whole entry, looked up): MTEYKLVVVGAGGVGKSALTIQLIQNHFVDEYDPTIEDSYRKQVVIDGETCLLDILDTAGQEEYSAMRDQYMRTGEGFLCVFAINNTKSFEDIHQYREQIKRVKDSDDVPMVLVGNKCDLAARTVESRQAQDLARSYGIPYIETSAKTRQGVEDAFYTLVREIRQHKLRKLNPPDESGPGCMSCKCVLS

This assay addresses GTPase HRas (Homo sapiens) (UniProt P01112). Description: modulators of GTP binding to HRas wildtype, primary screen, biochemical, bead-based flow cytometry, multiplex (AID 759).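 Note: 0% = unlabeled GTP competition control and 100% = no-compound control.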 To be noted: GST-Ras wt beads, Bodipy-FL-GTP binding, at 10 µM, actives lie on both sides.
As for `CC1=CC(=Cc2sc3ccccc3[n+]2C)C=C(C)O1`, the GTP binding activity is 103%. Regarding `CCOc1ccc(C2SCC(=O)Nc3c2c(C)nn3C2CCOC(C)(C)C2)cc1` (stereo not given), the GTP binding activity is 73% (active). For `CCCC(C)n1[nH]c(=O)c2c1NC(=O)CSC2c1ccc(OC)c(OC)c1` (stereo not given), the GTP binding activity was 98%. Take `Cc1ccsc1C(=O)C1CCCN(Cc2ccc(O)cc2)C1` (stereo not given): the GTP binding activity is 98%. `COc1ccc(CN2C(=O)NC(=O)/C(=C\c3ccc(OC)c(OC)c3OC)C2=O)cc1`: the GTP binding activity is 97%.
